A short description of assay [1]: qHTS assay to identify small molecule agonists of the vitamin D receptor (VDR) signaling pathway - cell viability counter screen (AID 743224). Note: series mostly up to about 63 µM; nearly all actives have a fitted effect of over 50% in size. In short, it runs like this: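 CellTiter-Glo viability readout on VDR-bla cells, measured after 16 h of compound treatment at 37C in the same wells.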
On the technique in general: In qHTS, concentration-response curves come from the screen itself.

A short description of assay [2]: qHTS assay to identify small molecule antagonists of the vitamin D receptor (VDR) signaling pathway - cell viability counter screen (AID 743225). Note: nearly all actives have a fitted effect of over 50% in size. The procedure, abridged: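 Parallel cytotoxicity test: VDR-UAS-bla HEK 293T, 3 nM (final) 1-alpha,25-dihydroxyvitamin D3 with test compound, 16 h, 37C. Endpoint is CellTiter-Glo luminescence in the same wells.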
Assay [3] in a line: qHTS assay to identify small molecule agonists of the NFkB signaling pathway (AID 1159509; active = well fitted curve in the direction sought with a large enough effect in the signal ratio in the repeat runs, not every such curve was filed as active; the % refers to the signal ratio; note: series mostly up to about 61 µM). The procedure, abridged: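 Agonist activity was read as beta-lactamase-driven FRET change (460 and 530 nm emission, 405 nm excitation) following 1.5 hr substrate loading at room temperature. Beforehand, ME-180 NFkB-bla reporter cells were treated with compounds for 5 hr at 37 C.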
Assay [4] is described as follows: qHTS assay to identify small molecule agonists of the NFkB signaling pathway - cell viability counter screen (AID 1159515; calls by dose curve; note: series mostly up to about 61 µM; nearly all actives have a fitted effect of over 55% in size). In short, it runs like this: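 Tox21 library compounds were tested for cytotoxicity against NFkB-bla ME-180 cells during a 5 hr exposure at 37 C. CellTiter-Glo luminescence served as the viability read-out.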
Assay [5] can be described thus: qHTS assay to identify small molecule agonists of the endoplasmic reticulum stress response signaling pathway (AID 1159516; active = well fitted activation curve with a large enough effect in the signal ratio in the repeat runs, not every such curve was filed as active; the % refers to the signal ratio). In short, it runs like this:
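Fluorescence at 460 and 530 nm (405 nm excitation) reports beta-lactamase from an ER stress response element in HeLa cells treated 5 hr at 37 C.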

A short description of assay [6]: qHTS assay to identify small molecule agonists of the endoplasmic reticulum stress response signaling pathway - cell viability counter screen (AID 1159517; calls by dose curve; note: series mostly up to about 61 µM; nearly all actives have a fitted effect of over 50% in size). The procedure, abridged:
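ESRE-bla HeLa cells (1,500/well) were plated overnight at 37 C and exposed to compounds for 5 hr. After the 2 hr beta-lactamase substrate read, CellTiter-Glo went into the same wells, and luminescence was read after 30 min at room temperature.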

The nature of assay [7]: qHTS assay to identify small molecule antagonists of the retinoid-related orphan receptor gamma (ROR-gamma) signaling pathway - cell viability counter screen (AID 1159520). Note: nearly all actives have a fitted effect of over 50% in size. The procedure, abridged:
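Cytotoxicity was read from cellular ATP (CellTiter-Glo luminescence) after 16 hr at 37 C with 1 uM doxycycline induction. The inducer was added 2 hr after compound transfer to Tet-on ROR gamma CHO cells.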

Assay [8] in a line: qHTS assay to identify small molecule agonists of the AP-1 signaling pathway - cell viability counter screen (AID 1159525; calls by dose curve; note: nearly all actives have a fitted effect of over 55% in size). The procedure, abridged: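 Intracellular ATP by Cell Titer Glo luminescence (30 min, RT) in the same ME-180 AP-1-bla wells after the 5 h compound exposure at 37 °C. Normalised to tetra n-octyl ammonium bromide and DMSO controls.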
Assay [9] is described as follows: qHTS assay to identify small molecule agonists of the AP-1 signaling pathway (AID 1159526; calls by dose curve).
Assay [10] has as its target Retinoic acid receptor RXR-alpha (Homo sapiens) (UniProt P19793). The experiment in a line: qHTS assay to identify small molecule agonists of the RXR signaling pathway (AID 1159527; calls by dose curve; note: nearly all actives have a fitted effect of over 35% in size; note: potency is the fitted concentration of half-maximal effect). In short, it runs like this: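 16 hr incubation of compound-treated RXR-alpha-UAS-bla HEK 293T cells (2% charcoal-stripped FBS, 37 C) preceded a 2 hr room-temperature LiveBLAzer FRET substrate step and blue/green fluorescence measurement.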

Assay [11] in a line: qHTS assay to identify small molecule agonists of the RXR signaling pathway - cell viability counter screen (AID 1159529). In short, it runs like this: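 In this parallel viability measure, GeneBLAzer RXR-alpha HEK 293T cells (2% charcoal-stripped FBS) were given a 5 hr preincubation, treated with compounds 16 hr at 37 C, and read by CellTiter-Glo luminescence.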
Assay [12] is described as follows: qHTS assay to identify small molecule antagonists of the retinoic acid receptor (RAR) signaling pathway (AID 1159552; note: nearly all actives have a fitted effect of over 50% in size). In short, it runs like this: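 C3RL4 RARE-luc cells, overnight plating; retinol 1 uM final added right after compound; 6 hr 37 C; luciferase read at 30 min RT.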
A short description of assay [13]: qHTS assay to identify small molecule agonists of the retinoic acid receptor (RAR) signaling pathway (AID 1159553). The procedure, abridged:
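In this cell-based screen, 1,000 C3RL4 cells per well were cultured overnight, dosed with test chemicals in DMSO for 6 hr, and assessed for RARE luciferase luminescence.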

Assay [14] is described as follows: qHTS assay to identify small molecule antagonists of the estrogen related receptor (ERR) signaling pathway from Tox21 library - cell viability counter screen (AID 1224834). Note: nearly all actives have a fitted effect of over 30% in size. In short, it runs like this:
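Counter screen run in ERR cells (2,000 cells/well): cells pre-incubated 6 h, then treated with compounds for 17.5 h at 37 C. Fluorescence was read 30 min after CellTiter-Fluor addition.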

The target in assay [15] is Luciferin 4-monooxygenase (Photinus pyralis) (UniProt P08659). The experiment in a line: qHTS assay to identify small molecule inhibitors of firefly luciferase (AID 1224835). Note: nearly all actives have a fitted effect of over 25% in size. Note: potency is the fitted concentration of half-maximal effect. In short, it runs like this:
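Inhibition of purified Photinus luciferase is measured by luminescence. Substrate levels (D-luciferin, ATP) sit at their KM values. Each compound is tested in a concentration series.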

A short description of assay [16]: qHTS assay to identify small molecule agonists of the constitutive androstane receptor (CAR) signaling pathway - cell viability counter screen (AID 1224836). Note: series mostly up to about 92 µM; nearly all actives have a fitted effect of over 45% in size. In short, it runs like this: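 Using CellTiter-Fluor, viability of HepG2 cells harbouring hCAR and CYP2B6-2.2kb was measured following 23 h incubation with a 15-concentration compound series plus PK11195 (0.75 uM final).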

A short description of assay [17]: qHTS assay to identify small molecule antagonists of the constitutive androstane receptor (CAR) signaling pathway - cell viability counter screen (AID 1224837). Note: series mostly up to about 92 µM; nearly all actives have a fitted effect of over 45% in size. In short, it runs like this:
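CITCO at 50 nM final was added alongside compounds (15 concentrations) to double-stable hCAR/CYP2B6-2.2kb HepG2 cells. Following 23 hr at 37 C, cell viability was quantified by CellTiter-Fluor fluorescence intensity.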

For assay [18], the target named is Nuclear receptor subfamily 1 group I member 3 (Homo sapiens) (UniProt Q14994). The experiment in a line: qHTS assay to identify small molecule antagonists of the constitutive androstane receptor (CAR) signaling pathway (AID 1224838). Note: nearly all actives have a fitted effect of over 40% in size. In short, it runs like this: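 Inhibition of CITCO-driven (50 nM final) CYP2B6 reporter expression is measured in HepG2 cells stably carrying hCAR. Fifteen compound concentrations are applied for 24 h at 37 C, followed by luciferase luminescence.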

Assay [19] in a line: qHTS assay to identify small molecule antagonists of the retinoid acid receptor (RAR) signaling pathway - cell viability counter screen (AID 1159551). Note: nearly all actives have a fitted effect of over 35% in size. In short, it runs like this:
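In this counter screen, the RARE-luciferase line C3RL4 was exposed for 6 h at 37 C and 5% CO2 to compounds with retinol at 1 uM final. Cellular ATP, read by luminescence, served as the viability measure.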

For assay [20], the target named is Nuclear receptor ROR-gamma (Homo sapiens) (UniProt P51449). Nature of the assay: qHTS assay to identify small molecule antagonists of the retinoid-related orphan receptor gamma (ROR-gamma) signaling pathway (AID 1159521). In short, it runs like this: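 Decreased RORE-driven luciferase luminescence indicates antagonism. Tet-on RORγ CHO cells received compound, then 1 uM final doxycycline 2 h later; signal read after 16 h incubation.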

The structures appear in SMILES notation. Records with an inconclusive call do not appear. Active and inactive are the calls of the source. Unless noted, calls come from the whole dose curve; as a rule, active = well fitted curve in the direction sought with a large enough effect in the repeat runs; inconclusive = weak or mixed curves; inactive = no such curve, though single readings can be large; an effect the other way counts as inactive or inconclusive.

Sequence of Luciferin 4-monooxygenase (Photinus pyralis) (P08659 whole entry, looked up): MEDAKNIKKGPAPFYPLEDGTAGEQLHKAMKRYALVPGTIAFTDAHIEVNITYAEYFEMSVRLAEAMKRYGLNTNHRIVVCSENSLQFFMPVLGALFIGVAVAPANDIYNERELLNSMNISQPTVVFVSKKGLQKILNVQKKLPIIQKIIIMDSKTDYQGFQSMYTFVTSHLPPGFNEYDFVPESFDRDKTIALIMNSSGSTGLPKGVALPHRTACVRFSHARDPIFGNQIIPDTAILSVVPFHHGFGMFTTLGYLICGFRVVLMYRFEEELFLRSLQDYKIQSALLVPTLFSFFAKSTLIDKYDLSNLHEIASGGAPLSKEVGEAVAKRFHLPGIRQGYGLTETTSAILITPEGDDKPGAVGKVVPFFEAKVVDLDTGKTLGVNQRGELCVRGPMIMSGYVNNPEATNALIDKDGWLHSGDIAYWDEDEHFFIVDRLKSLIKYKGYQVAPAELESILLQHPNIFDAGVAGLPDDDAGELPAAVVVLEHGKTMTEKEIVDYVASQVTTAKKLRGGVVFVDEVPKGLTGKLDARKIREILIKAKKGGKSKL
Sequence of Retinoic acid receptor RXR-alpha (Homo sapiens) (P19793 whole entry, looked up): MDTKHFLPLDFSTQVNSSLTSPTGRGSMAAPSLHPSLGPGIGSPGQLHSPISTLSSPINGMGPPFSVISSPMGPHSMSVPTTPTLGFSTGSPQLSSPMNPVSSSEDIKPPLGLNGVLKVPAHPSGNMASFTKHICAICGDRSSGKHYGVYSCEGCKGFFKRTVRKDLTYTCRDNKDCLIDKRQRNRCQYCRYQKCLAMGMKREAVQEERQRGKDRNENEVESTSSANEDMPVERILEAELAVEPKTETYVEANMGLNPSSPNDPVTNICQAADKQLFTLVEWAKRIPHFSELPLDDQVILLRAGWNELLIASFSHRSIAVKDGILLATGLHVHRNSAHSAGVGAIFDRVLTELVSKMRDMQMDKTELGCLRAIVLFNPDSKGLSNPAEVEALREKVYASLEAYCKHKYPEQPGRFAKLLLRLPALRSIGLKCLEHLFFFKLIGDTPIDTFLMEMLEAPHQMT
Sequence of Nuclear receptor subfamily 1 group I member 3 (Homo sapiens) (Q14994 whole entry, looked up): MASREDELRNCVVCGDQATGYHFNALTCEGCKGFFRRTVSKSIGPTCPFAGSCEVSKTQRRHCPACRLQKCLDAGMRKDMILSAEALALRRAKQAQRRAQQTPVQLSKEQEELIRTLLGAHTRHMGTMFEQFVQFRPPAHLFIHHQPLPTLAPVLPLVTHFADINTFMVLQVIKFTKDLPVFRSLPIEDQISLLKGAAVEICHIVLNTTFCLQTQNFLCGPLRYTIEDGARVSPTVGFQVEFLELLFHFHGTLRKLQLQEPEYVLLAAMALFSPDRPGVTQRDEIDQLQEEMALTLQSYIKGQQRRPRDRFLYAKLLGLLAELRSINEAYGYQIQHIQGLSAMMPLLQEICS

For the compound `CC1(C)Oc2ccc(C#N)cc2[C@@H](N2CCCC2=O)[C@@H]1O`, the compound was classed as inactive in [1], in assay [2], in assay [3], in assay [4], in assay [5] and in assay [6]. Further, the compound was classed as inactive in [7], in assay [8], in assay [9], in assay [11], in [12] and in [14]. In addition, the compound was called inactive in assay [16] and in assay [17]. Besides, the Potency result in assay [10], in assay [13], in [15] and in assay [18] was “inactive” each time.
For the compound `CC(=O)c1cc(C)oc1C`, the compound was classed as inactive in [1], in [2], in assay [3], in assay [4], in assay [5] and in [6]. The compound was classed as inactive in [7], in assay [8], in assay [9], in assay [11], in [19] and in assay [12]. Besides, the result in assay [16] and in assay [17] was inactive. Besides, the Potency entry in assay [10], in [13], in assay [15] and in [18] was “inactive” throughout.
For the compound `C=CC(=O)CCCCC`, the call in assay [1], in [3], in assay [4], in assay [5], in [6] and in [7] was inactive. Besides, the compound was called inactive in assay [20], in [9], in assay [11], in assay [19], in assay [14] and in assay [16]. In [17], the compound was called inactive. For the same compound, the Potency entry in assay [10], in assay [15] and in assay [18] was “inactive” in each case.
For `CCC(C)C(=O)OCCc1ccccc1` (stereo not drawn), the result in assay [1], in assay [3], in [4], in assay [5], in [6] and in assay [7] was inactive. The call in [20], in assay [9], in assay [11], in assay [19], in assay [12] and in assay [16] was inactive. The compound was called inactive in assay [17]. Also, the Potency in [10] is 43.6 µM (active); in [15], 50.2 µM (active). For the same compound, the Potency entry in assay [13] and in [18] was “inactive” throughout.
Turning to `CC(C)(CO)C(O)C(=O)NCCCO` (stereo not drawn), the compound was called inactive in [1], in assay [2], in assay [3], in assay [4], in assay [5] and in assay [6]. Besides, the outcome in [7], in assay [20], in assay [9], in assay [11], in assay [12] and in [14] was inactive. The call in assay [16] and in assay [17] was inactive. The Potency entry in [10], in assay [13], in assay [15] and in assay [18] was “inactive” throughout.
Consider `Nc1nnnn1-c1ccccc1`, for which the call in assay [1], in assay [2], in [3], in assay [4], in assay [5] and in assay [6] was inactive. For the same compound, the result in assay [7], in [8], in assay [9], in assay [11], in assay [19] and in [12] was inactive. The compound was called inactive in assay [14], in [16] and in assay [17]. Moreover, the Potency result in assay [10], in assay [13], in [15] and in assay [18] was “inactive” in each case.
For the compound `CC(N)CCCC(C)(C)O` (stereo not drawn), the compound was classed as inactive in assay [1], in [2], in assay [3], in assay [4], in assay [5] and in assay [6]. In addition, the outcome in [7], in [8], in [9], in assay [11], in assay [12] and in assay [14] was inactive. Further, the compound was classed as inactive in assay [16] and in assay [17]. Further, the Potency entry in assay [10], in assay [15] and in [18] was “inactive” each time.
